# Reference: PubChem BioAssay AID1159580 (chemical genetic matrix, 2015)
# Hit rate of the full screen: of about 5,500 compounds, about 2,000 (36%) were called active. Another 18% or so got no clear call; they are omitted. Some of the results follow. Values without a mark were called inactive. Cut-off read from the data, not from the text of the source: active = normalized growth mostly below about 0.91 (no sharp cut-off); inconclusive = no clear call, values can overlap the other calls; inactive = mostly above about 0.92.
# Assay: chemical genetic growth profiling, strain panel (AID 1159580);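 note: tested at 20 µM; growth read once vehicle control cultures reached saturation at 30 °C; 1 = growth at the plate median or of vehicle wells; lower values mean less growth of the strain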
# Details: growth OD
compound,measurement,setting,value
CCCSc1ccc2nc(NC(=O)OC)[nH]c2c1,normalized growth,"S. cerevisiae deletion strains, locus YJR075W, strain HOC1, hits give low values",0.97
same,normalized growth,"S. cerevisiae deletion strains, locus YKL009W, strain mrt4, hits give low values",0.938
same,normalized growth,"S. cerevisiae deletion strains, locus YKL068W, hits give low values",0.972
same,normalized growth,"S. cerevisiae deletion strains, locus YKL085W, strain MDH1 (second series), hits give low values",0.986
same,normalized growth,"S. cerevisiae deletion strains, locus YKL085W, strain MDH1, hits give low values",0.986
same,normalized growth,"S. cerevisiae deletion strains, locus YKL160W, strain elf1, hits give low values",1.01
same,normalized growth,"S. cerevisiae deletion strains, locus YKL190W, strain CNB1, hits give low values",0.988
same,normalized growth,"S. cerevisiae deletion strains, locus YKR001C, strain vps1, hits give low values",0.882 (active)
same,normalized growth,"S. cerevisiae deletion strains, locus YKR026C, strain gcn3, hits give low values",1.01
same,normalized growth,"S. cerevisiae deletion strains, locus YKR091W, strain srl3, hits give low values",1.01
same,normalized growth,"S. cerevisiae deletion strains, locus YLL001W, strain dnm1, hits give low values",0.999
same,normalized growth,"S. cerevisiae deletion strains, locus YLL026W, hits give low values",1.01
same,normalized growth,"S. cerevisiae deletion strains, locus YLL041C, strain sdh2, hits give low values",1
same,normalized growth,"S. cerevisiae deletion strains, locus YLR027C, strain aat2, hits give low values",1
same,normalized growth,"S. cerevisiae deletion strains, locus YLR039C, strain RIC1, hits give low values",0.731
same,normalized growth,"S. cerevisiae deletion strains, locus YLR058C, strain SHM2, hits give low values",0.988
same,normalized growth,"S. cerevisiae deletion strains, locus YLR102C, strain apc9, hits give low values",0.973
same,normalized growth,"S. cerevisiae deletion strains, locus YLR113W, strain HOG1, hits give low values",0.979
same,normalized growth,"S. cerevisiae deletion strains, locus YLR221C, strain rsa3, hits give low values",1.01
same,normalized growth,"S. cerevisiae deletion strains, locus YLR258W, strain gsy2, hits give low values",1.01
same,normalized growth,"S. cerevisiae deletion strains, locus YLR262C, strain YPT6 (second series), hits give low values",0.874
same,normalized growth,"S. cerevisiae deletion strains, locus YLR262C, strain YPT6, hits give low values",0.732
same,normalized growth,"S. cerevisiae deletion strains, locus YLR268W, strain sec22, hits give low values",0.847 (active)
same,normalized growth,"S. cerevisiae deletion strains, locus YLR320W, strain mms22, hits give low values",1.01
same,normalized growth,"S. cerevisiae deletion strains, locus YLR330W, strain CHS5, hits give low values",0.982
same,normalized growth,"S. cerevisiae deletion strains, locus YLR342W, strain FKS1 (second series), hits give low values",1.01
same,normalized growth,"S. cerevisiae deletion strains, locus YLR342W, strain FKS1, hits give low values",1.02
same,normalized growth,"S. cerevisiae deletion strains, locus YLR357W, strain rsc2, hits give low values",0.975
same,normalized growth,"S. cerevisiae deletion strains, locus YLR370C, strain arc18, hits give low values",1
same,normalized growth,"S. cerevisiae deletion strains, locus YLR371W, strain rom2, hits give low values",0.967
same,normalized growth,"S. cerevisiae deletion strains, locus YLR384C, strain iki3, hits give low values",0.997
same,normalized growth,"S. cerevisiae deletion strains, locus YLR418C, strain cdc73, hits give low values",0.886
same,normalized growth,"S. cerevisiae deletion strains, locus YML016C, strain PPZ1, hits give low values",0.993
same,normalized growth,"S. cerevisiae deletion strains, locus YML032C, strain rad52, hits give low values",0.947
same,normalized growth,"S. cerevisiae deletion strains, locus YML120C, strain ndi1, hits give low values",1
same,normalized growth,"S. cerevisiae deletion strains, locus YML124C, strain tub3, hits give low values",0.202 (active)
same,normalized growth,"S. cerevisiae deletion strains, locus YMR058W, strain fet3, hits give low values",1.01
same,normalized growth,"S. cerevisiae deletion strains, locus YMR078C, strain ctf18, hits give low values",0.964
same,normalized growth,"S. cerevisiae deletion strains, locus YMR125W, strain sto1, hits give low values",1.02
same,normalized growth,"S. cerevisiae deletion strains, locus YMR129W, hits give low values",1.01
same,normalized growth,"S. cerevisiae deletion strains, locus YMR205C, strain PFK2, hits give low values",1.03
same,normalized growth,"S. cerevisiae deletion strains, locus YMR223W, strain ubp8, hits give low values",0.997
same,normalized growth,"S. cerevisiae deletion strains, locus YMR231W, strain pep5, hits give low values",1.03
same,normalized growth,"S. cerevisiae deletion strains, locus YMR263W, strain SAP30, hits give low values",0.941
same,normalized growth,"S. cerevisiae deletion strains, locus YMR307W, strain GAS1, hits give low values",1.19
same,normalized growth,"S. cerevisiae deletion strains, locus YNL067W, strain RPL9B, hits give low values",0.942
same,normalized growth,"S. cerevisiae deletion strains, locus YNL071W, strain lat1, hits give low values",1.02
same,normalized growth,"S. cerevisiae deletion strains, locus YNL128W, strain TEP1, hits give low values",0.989
same,normalized growth,"S. cerevisiae deletion strains, locus YNL153C, strain GIM3, hits give low values",0.0651 (active)
same,normalized growth,"S. cerevisiae deletion strains, locus YNL183C, strain NPR1, hits give low values",0.896
same,normalized growth,"S. cerevisiae deletion strains, locus YNL209W, strain ssb2, hits give low values",1
same,normalized growth,"S. cerevisiae deletion strains, locus YNL233W, strain BNI4, hits give low values",0.965
same,normalized growth,"S. cerevisiae deletion strains, locus YNL248C, strain rpa49, hits give low values",1
same,normalized growth,"S. cerevisiae deletion strains, locus YNL250W, strain rad50, hits give low values",0.999
same,normalized growth,"S. cerevisiae deletion strains, locus YNL271C, strain bni1, hits give low values",0.973
same,normalized growth,"S. cerevisiae deletion strains, locus YNL298W, strain CLA4, hits give low values",0.947
same,normalized growth,"S. cerevisiae deletion strains, locus YNL307C, strain MCK1, hits give low values",0.948
same,normalized growth,"S. cerevisiae deletion strains, locus YNL322C, strain KRE1 (second series), hits give low values",1.01
same,normalized growth,"S. cerevisiae deletion strains, locus YNL322C, strain KRE1, hits give low values",0.996
same,normalized growth,"S. cerevisiae deletion strains, locus YNR049C, strain mso1, hits give low values",1.01
same,normalized growth,"S. cerevisiae deletion strains, locus YNR052C, strain pop2, hits give low values",0.958
same,normalized growth,"S. cerevisiae deletion strains, locus YOL006C, strain TOP1, hits give low values",0.729
same,normalized growth,"S. cerevisiae deletion strains, locus YOL012C, strain htz1",0.603
same,normalized growth,"S. cerevisiae deletion strains, locus YOL147C, strain pex11, hits give low values",0.967
same,normalized growth,"S. cerevisiae deletion strains, locus YOR001W, strain rrp6, hits give low values",1.01
same,normalized growth,"S. cerevisiae deletion strains, locus YOR061W, strain CKA2, hits give low values",0.996
same,normalized growth,"S. cerevisiae deletion strains, locus YOR069W, strain VPS5, hits give low values",0.99
same,normalized growth,"S. cerevisiae deletion strains, locus YOR070C, strain gyp1, hits give low values",1.01
same,normalized growth,"S. cerevisiae deletion strains, locus YOR080W, strain dia2, hits give low values",1.02
same,normalized growth,"S. cerevisiae deletion strains, locus YOR083W, strain WHI5, hits give low values",1.01
same,normalized growth,"S. cerevisiae deletion strains, locus YOR106W, strain vam3, hits give low values",0.997
same,normalized growth,"S. cerevisiae deletion strains, locus YOR136W, strain idh2, hits give low values",0.996
same,normalized growth,"S. cerevisiae deletion strains, locus YOR144C, strain elg1, hits give low values",0.965
same,normalized growth,"S. cerevisiae deletion strains, locus YOR184W, strain ser1, hits give low values",0.893
same,normalized growth,"S. cerevisiae deletion strains, locus YOR231W, strain MKK1, hits give low values",0.941
same,normalized growth,"S. cerevisiae deletion strains, locus YOR265W, strain rbl2, hits give low values",1.02
same,normalized growth,"S. cerevisiae deletion strains, locus YOR270C, strain vph1, hits give low values",0.963
same,normalized growth,"S. cerevisiae deletion strains, locus YOR290C, strain snf2, hits give low values",0.98
same,normalized growth,"S. cerevisiae deletion strains, locus YOR316C, strain cot1, hits give low values",0.959
same,normalized growth,"S. cerevisiae deletion strains, locus YPL051W, strain arl3, hits give low values",0.998
same,normalized growth,"S. cerevisiae deletion strains, locus YPL055C, strain LGE1, hits give low values",0.945
same,normalized growth,"S. cerevisiae deletion strains, locus YPL078C, strain atp4, hits give low values",1.01
same,normalized growth,"S. cerevisiae deletion strains, locus YPL106C, strain sse1, hits give low values",1.04
same,normalized growth,"S. cerevisiae deletion strains, locus YPL240C, strain hsp82, hits give low values",1
same,normalized growth,"S. cerevisiae deletion strains, locus YPL241C, strain CIN2, hits give low values",0.0807 (active)
same,normalized growth,"S. cerevisiae deletion strains, locus YPL256C, strain CLN2, hits give low values",0.933
same,normalized growth,"S. cerevisiae deletion strains, locus YPR119W, strain clb2, hits give low values",0.963
same,normalized growth,"S. cerevisiae deletion strains, locus YPR141C, strain kar3, hits give low values",0.992
same,normalized growth,"S. cerevisiae deletion strains, locus YPR163C, strain tif3, hits give low values",0.904 (active)
same,normalized growth,"S. cerevisiae deletion strains, locus YPR167C, strain met16, hits give low values",0.954
same,normalized growth,"S. cerevisiae deletion strains, strain wtn01, hits give low values",0.916
same,normalized growth,"S. cerevisiae strains, strain wild type, hits give low values",1
